G9a inh: blocks human histone lysine methyltransferase G9a. Potency, µM (series often up to 102 µM), without a hit: top-dose activity, negative = inhibition, most hits filed as inhibitors. 8.8% of 350,000 active. G9a H3K9 monomethylation, AlphaScreen, 2 h. AID 504332. Q96KQ7; note: % is set by controls: 0 for no effect and ±100 for the full control effect; nearly all actives have a fitted effect of over 75% in size
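Methyltransferase reactions run at room temperature for 2 h (20 nM enzyme, 500 nM biotin-H3K9 peptide, 20 uM SAM) after a 15 min compound preincubation; product detected by AlphaScreen beads and anti-H3K9me1 antibody.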
Sfp PPTase inh: inhibitors of Bacillus subtilis Sfp phosphopantetheinyl transferase; Q9F4F7; Biochemical Sfp PPTase activity, qHTS; Potency, µM, inactives show largest response in the series, negative = inhibition, actives largely listed as inhibitors; 3.5% of 310,000 active; AID 1490;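 note: the enzyme is Sfp with the accession as filed and its product quenches rhodamine fluorescence; 0% = enzyme reaction without inhibitor and -100% = no enzyme wells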
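Fluorescence-quenching assay with 15 nM Sfp, 5 uM rhodamine-CoA and 12.5 uM BHQ-2-labelled ybbR peptide in pH 7.6 Hepes/MgCl2 buffer. Enzyme was pre-incubated with compound for 15 min at room temperature. Rate was taken from the 30-min fluorescence change (525/598 nm).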
HP1b chromo inh: HP1-beta chromodomain-methylated histone interaction inhibition; P83916; AlphaScreen HP1-beta / biotin-H3K9me3 peptide binding; Potency, µM (doses to about 114 µM), without a hit: at the top dose activity change, negative = inhibition, hits mostly inhibitors; AID 540317; 0.56% of 390,000 active; note: nearly all actives have a fitted effect of over 70% in size
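Compound inhibition of the preformed complex between 50 nM HP1-beta and 50 nM biotinylated H3K9me3 peptide was read by AlphaScreen. Buffer was PBS pH 7.4 with 0.01% Tween-20. Incubations ran 30 min at room temperature, with 10 ug/mL donor/acceptor beads.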
BAZ2B inh: blocks human BAZ2B; Q9UIF8; AlphaScreen BAZ2B-H3K14Ac peptide displacement; Potency, µM (series often up to 114 µM), without a hit: at the top dose activity change, negative = inhibition, hits mostly inhibitors; 4.4% of 360,000 active; AID 504333; note: % is set by controls: 0 for no effect and ±100 for the full control effect; nearly all actives have a fitted effect of over 60% in size
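Complex of BAZ2B and biotin-H3K14Ac (50 nM apiece) forms over 30 min at RT, then faces library compounds up to 110 uM for another 30 min; AlphaScreen beads added, 20 min dark incubation, luminescence read.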
TDP1 block: TDP1 (human) enzyme inhibition; Q9NUW8; recombinant TDP1, AlphaScreen DNA substrate cleavage; Potency, µM (top dose mostly 130 µM), inactives show at the top dose activity change, negative = inhibition, usual class: inhibitors; 0.28% of 350,000 active; AID 485290; note: % is set by controls: 0 for no effect and ±100 for the full control effect; nearly all actives have a fitted effect of over 40% in size
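Signal: AlphaScreen proximity between streptavidin donor and anti-FITC acceptor beads on intact substrate. Reaction: Tdp1 1 nM, substrate 15 nM final, 5 min RT after 15 min compound preincubation.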
JMJD2A Tudor: inhibitors of human JMJD2A Tudor domain. AID 504339. AlphaScreen JMJD2A-Tudor / H3K4me3 peptide binding. Potency, µM (top dose mostly 114 µM), without a hit: at the top dose activity change, negative = inhibition, most hits filed as inhibitors. 4.4% of 390,000 active. O75164; note: % is set by controls: 0 for no effect and ±100 for the full control effect; nearly all actives have a fitted effect of over 50% in size
Starred values were filed as active, the others as inactive; ? = inconclusive; . = no result given; [ ] = another dose, or the depositor's remark. Shown are actives, neighbours in structure and some others; about 12% of the full set was active somewhere. Calls come from the whole dose curve; as a rule, active = well fitted curve in the direction sought with a large enough effect; inconclusive = small, poorly fitted or top-dose-only effect, or another doubt; inactive = no such curve, though single readings can be large; an effect the other way counts as inactive or inconclusive. Potency is the fitted concentration of half-maximal effect.

SMILES | G9a inh | Sfp PPTase inh | HP1b chromo inh | BAZ2B inh | TDP1 block | JMJD2A Tudor
CCCCn1c(N)c(N(CCOC)C(=O)c2ccc(N(C)S(=O)(=O)c3ccc(C)cc3)cc2)c(=O)[nH]c1=O | ? | . | -5% | 4% | -2% | -14%
COc1ccc(NC(=O)CC2SC3=NCCN3C2=O)cc1 (centres undefined) | -4% | 2% | 51% | -13% | 8% | -2%[11.4 µM]
CC(=O)Oc1ccc(N2C(=O)C3C(C2=O)C2(C)C=CC3(C)O2)cc1 (centres undefined) | 5.6µM* | 7.9µM* | . | -11% | 9% | .
N#Cc1c(C#N)c(-c2ccccc2)n(-c2ccc(C(=O)O)cc2)c1N | 56µM* | 24% | 18% | ? | 2% | -20%
COc1ccc(OCC(=O)Nc2ccc(S(=O)(=O)Nc3nc(C)cc(C)n3)cc2)cc1 | 1% | 21% | 23% | -11% | -5% | -4%
CCOc1ccc(NC(=S)NCCCn2ccnc2)cc1 | 8%[59 µM] | 18% | 31% | 0% | 0% | -5%
Cc1ccc(NC(=O)CNCc2cccs2)cc1Br | 18µM* | -18% | 50µM* | 40µM* | . | 1.3µM*
O=C(CNCCc1ccccc1)N1CCc2ccccc2C1 | 22µM* | 2% | ? | 50µM* | -8% | 3.2µM*
COc1ccc(-c2nc(CNC(=O)Nc3ccccc3)c(C)o2)c(OC)c1 | ? | . | 10% | -27% | 4% | -7%
C#CCOCCOCCOCCNc1nc(N2CCN(C(=O)CCCCCCCCCCNC(=O)[C@H]([C@@H](C)CC)n3cc(CCCCN=C(N)N)nn3)CC2)nc(N2CCN(C(=O)CCCCCCCCCCNC(=O)[C@H]([C@@H](C)CC)n3cc(CCCCN=C(N)N)nn3)CC2)n1 | -9%[2.33 µM] | . | . | 50µM* | -2% | .
CCOc1cc(CNc2ccc(O)cc2)cc(Cl)c1OCc1ccccc1 | ? | . | 35µM* | 28µM* | 4% | 45µM*
CCOC(=O)C1CCCN(Cc2cc(Br)c(OC)cc2OC)C1 (centres undefined) | ? | -21% | ? | 50µM* | -7% | 2.8µM*
COc1ccc(C(=O)n2nc(-c3ccco3)nc2SC)cc1OC | 20µM* | ? | 16% | -34% | -4% | ?
COC(=O)c1ccc(NC(=O)CN(C)S(=O)(=O)c2ccc3c(c2)CCCC(=O)N3)cc1 | -7%[59 µM] | . | 30% | 10%[57.1 µM] | 0% | 3%
CCn1c(CCNC(=O)c2cccs2)n[nH]c1=S | ? | -3% | 34% | 24% | 3% | ?
O=C(N/N=C/c1c[nH]c2ccccc12)c1sc2ccccc2c1Cl | 20%[59 µM] | -2% | -1% | ? | 11% | ?
COc1cccc(-c2nc(CS(=O)CC(=O)NCCCOC(C)C)c(C)o2)c1 (centres undefined) | 45µM* | 11% | 52% | 10% | 7% | -12%
CC1=CC(=O)C=C(C)C1=NOC(=O)/C=C\c1ccccc1 | -8%[59 µM] | -9% | 1% | -2% | 7% | -23%
COc1ccc(CN(C(=O)c2ccc(-c3ccccc3)[nH]2)C(C(=O)NC(C)(C)C)c2ccncc2)cc1 (centres undefined) | ? | 45µM* | -10% | ? | -4% | 40µM*
Cc1cc(C)cc(OCC(=O)N/N=C/c2ccccn2)c1 | ? | ? | 39% | 79µM* | -6% | ?
O=C(Cc1ccc(NC(=O)C2CCN(C(=O)C3CCC3)CC2)cc1)Nc1cccc(C(=O)N2CCCC2)c1 | . | . | 35% | . | . | -6%
COc1cccc(N2CCN(C(=O)CN3CCSc4ccccc43)CC2)c1 | ? | . | 1%[57 µM] | ? | 7% | ?
COc1cccc(C2/C(=C(/O)c3ccccc3)C(=O)C(=O)N2Cc2ccco2)c1 (centres undefined) | 56µM* | ? | 3% | -22% | -1% | -19%
COc1cc(NC(=O)c2ccccc2F)c(OC)cc1NC(=O)CN1CCOCC1 | 45µM* | 15% | 19% | -34% | 2% | -20%
CN(C)S(=O)(=O)c1ccc(S(=O)(=O)NCCN2CCOCC2)cc1 | -11% | -4% | 32% | -4% | . | -5%
SMILES | G9a inh | Sfp PPTase inh | HP1b chromo inh | BAZ2B inh | TDP1 block | JMJD2A Tudor
Oc1ccc(C23CC4CC(CC(C4)C2)C3)cc1O | 0.71µM* | 79µM* | ? | ? | . | 22µM*
Cc1nc(NC(=O)c2ccccc2)sc1-c1csc(NCCc2ccccc2)n1 | 40µM* | 19% | -18% | ? | 3% | ?
CC(=O)N1CCc2cc(S(=O)(=O)CCC(=O)N3CCN(c4ccccn4)CC3)ccc21 | -6%[59 µM] | 10% | 41% | -19% | 0%[56.1 µM] | 0%
O=C(NCCC1=CCCCC1)c1ccc2c(c1)N(Cc1ccc(F)cc1)C(=O)c1ccccc1S2(=O)=O | 4%[59 µM] | . | 36% | -14% | 8% | 3%
COCCCNCC(=O)Nc1ccc(OC(F)(F)F)cc1 | 8.9µM* | 2% | -10% | ? | 5% | 2.8µM*
O=C(Nc1ccc(CN2CCOCC2)cc1)c1cccc(-c2cc3ccccc3oc2=O)c1 | ? | -6% | 15% | 79µM* | 5% | -25%
Cc1[nH]c2ccc(C(=O)OCCN(C)C)cc2c1C | ? | 1% | -11% | -11% | -1% | ?
Cc1nc2ccccc2c(=O)n1/N=C/c1ccccn1 | 28µM* | ? | 8% | -7% | -2% | -22%
CCC(C(=O)NCc1ccco1)N(C(=O)CNS(=O)(=O)c1ccc(C)cc1)c1ccccc1F (centres undefined) | 4% | 19% | 11% | -19% | . | -11%
O=C(CCN1CCC2CCC(C2)C1)c1ccc(F)cc1 (centres undefined) | . | . | 50% | . | . | -23%
C[C@@]12CCC(O)C[C@H]1CCc1ccccc12 (some centres undefined) | . | -4% | . | . | 15%[56.1 µM] | .
COc1cc(/C=C2\N=C(c3ccccc3)OC2=O)ccc1OC(C)=O | . | 14% | 6% | 23% | . | -12%
O=C(/C=C/c1ccc(Cl)cc1Cl)N1CCN(c2ccc([N+](=O)[O-])c(N3CCOCC3)c2)CC1 | ? | -2% | 1% | ? | 3% | -34%
COc1ccc(C2=NN(C(=O)c3cccs3)C(c3ccc(OC)cc3)C2)cc1 (centres undefined) | 4% | ? | 18% | 9% | 3% | -6%
CC(=O)Nc1ccc2c(c1)n(C)c(=O)n2C | -6%[59 µM] | 20% | 18% | -8% | 3% | -8%
N#Cc1cccc(S(=O)(=O)NCc2nnc3ccccn23)c1 | 17%[12.7 µM] | . | 45% | 12% | 0% | 3%
O=c1c(-n2cncn2)c[nH]n1-c1cccc(Cl)n1 | ? | 56µM* | ? | 50µM* | 7% | 50µM*
C#CCOCCOCCOCCNc1nc(N2CCN(C(=O)CCCCCCCCCCNC(=O)[C@H]([C@@H](C)CC)n3cc(CCCCCN)nn3)CC2)nc(N2CCN(C(=O)CCCCCCCCCCNC(=O)[C@@H]([C@H](C)CC)n3cc(CCCCCN)nn3)CC2)n1 | -1%[2.33 µM] | . | . | 50µM* | 11% | .
Fc1ccc(-c2nn3c(C4COc5ccccc5O4)nnc3s2)cc1 (centres undefined) | 3.2µM* | 40µM* | ? | 0% | 0% | ?
COc1ccc(Cl)cc1NS(=O)(=O)N1CCOCC1 | -2% | 15% | 16% | -26% | -9% | -12%
COc1ccc(/C=C/C(=O)c2cc(Br)ccc2O)cc1OC | 25µM* | -13% | 38% | ? | 8% | -19%
Cc1cccc(NC(=O)c2cc3c(=O)n4ccccc4nc3s2)c1 | -11%[59 µM] | -17% | 157% | ? | 79µM* | ?
Cc1cc(C(=O)COC(=O)CC2Sc3ccccc3NC2=O)c(C)n1-c1ccc(Br)cc1 (centres undefined) | 56µM* | -6% | -2% | -39% | -2% | -27%
